An excerpt weighted towards active compounds, which were near 1.1% of everything screened.
Mac1 fbg inh = blocks human CD11b/CD18 adhesion to fibrinogen | P05107+P11215 | K562 CD11b/CD18 adhesion to fibrinogen, ATPlite luminescence; Mn2+ added to activate the integrin | inhibition, % at 10 µM | 93,000 tested, 0.54% active | AID 1497;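 active means primary inhibition of 50% or more at 10 µM, then 40% or more on retest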
Target sequence (P05107 whole entry, looked up, other chains not shown): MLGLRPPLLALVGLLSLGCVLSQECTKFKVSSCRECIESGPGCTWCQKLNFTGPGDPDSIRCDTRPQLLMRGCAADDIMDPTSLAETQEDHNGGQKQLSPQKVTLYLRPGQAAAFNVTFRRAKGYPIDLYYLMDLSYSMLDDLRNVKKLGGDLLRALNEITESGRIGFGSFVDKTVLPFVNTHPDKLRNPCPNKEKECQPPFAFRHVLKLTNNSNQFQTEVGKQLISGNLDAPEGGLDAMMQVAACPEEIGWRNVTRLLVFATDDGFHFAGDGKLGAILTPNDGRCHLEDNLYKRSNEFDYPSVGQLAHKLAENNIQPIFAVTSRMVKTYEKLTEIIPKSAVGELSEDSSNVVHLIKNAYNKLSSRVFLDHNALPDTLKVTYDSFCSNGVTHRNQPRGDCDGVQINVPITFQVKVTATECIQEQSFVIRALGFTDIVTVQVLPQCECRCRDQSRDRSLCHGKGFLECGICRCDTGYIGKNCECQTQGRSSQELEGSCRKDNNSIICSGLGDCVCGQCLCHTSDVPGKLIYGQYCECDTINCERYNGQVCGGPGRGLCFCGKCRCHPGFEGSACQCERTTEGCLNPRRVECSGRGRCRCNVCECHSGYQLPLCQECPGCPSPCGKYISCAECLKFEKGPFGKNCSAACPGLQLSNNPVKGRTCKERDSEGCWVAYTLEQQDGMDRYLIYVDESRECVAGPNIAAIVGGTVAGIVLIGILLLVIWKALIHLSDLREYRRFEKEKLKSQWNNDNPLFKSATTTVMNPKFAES
FAK blocker = inhibitors of human focal adhesion kinase | Q05397 | biochemical FAK kinase activity assay | inhibition, %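 (tested at 7 µM)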 | 97,000 tested, 0.84% active; in the data active means inhibition above about 19%;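 further: 0% = DMSO and 100% = reference compound high control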
Mac1 fbg enh = enhancers of human CD11b/CD18 binding to fibrinogen; 93,000 tested, 0.07% active; activation, % at 10 µM; K562 CD11b/CD18 adhesion to fibrinogen, ATPlite luminescence;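 active means 10 µM primary screen giving 50% or more activity, confirmed by 40% or more on retest at that dose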
MMP-13 inhibitor = inhibitors of human MMP13. P45452. MMP-13 fTHP FRET cleavage, Mca fluorescence. inhibition, % at 4 µM. 65,000 tested, 0.07% active;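 active means inhibition above the mean of compound-free control plate wells plus 3 SD, cut at about 14% in these data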;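 further: 0% = DMSO wells and 100% = wells with reference MMP-13 inhibitor after basal subtraction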
Numbers without * were called inactive; . = no result shown.

SMILES	Mac1 fbg inh	FAK blocker	Mac1 fbg enh	MMP-13 inhibitor
COc1ccccc1C1(O)CC2CCC(C1)N2S(=O)(=O)c1ccc(C(C)=O)cc1 (stereo not drawn)	-10.6	-6.1	6.4	-0.4
c1ccc(OCCCCn2cnc3ccccc32)cc1	63.1*	3.4	-9.2	4.2
Cn1c(CN2CCCCC2)nc2cc(NC(=O)c3cccc(Br)c3)ccc21	59.0*	1.8	-4.3	.
CCN1C(=O)S/C(=C/c2ccc(Sc3nc4ccccc4[nH]3)o2)C1=O	102.5	.	-8.2	.
COCCCNC(=O)Cn1nnc(-c2ccc(NC(=O)c3ccccc3F)cc2)n1	.	0.1	.	.
CC1CCc2c(sc3nc(CN4CCOCC4)nc(NS(=O)(=O)c4cccc([N+](=O)[O-])c4)c23)C1 (stereo not drawn)	67.3*	-2.4	-6.4	.
CCOc1ccccc1NC(=O)CCSc1nc2n[nH]c(C)c2c(=N)n1-c1ccccc1Cl	-24.8	.	13.5	-1.8
O=C(O)CCN1Cc2ccccc2C1=O	-5.6	1.2	-2.6	1.4
O=C(Nc1ccc(Cl)cc1C(F)(F)F)C(Sc1nnc(-c2cccs2)o1)c1ccccc1 (stereo not drawn)	23.3	.	18.3	.
COC(=O)c1cc(CSc2nc3ccc(C)cc3[nH]2)oc1C	52.1*	0.3	-7.6	2.2
c1ccc2c(c1)ncn2CCCCOc1ccc2c(c1)CCC2	82.0*	3.2	-4.0	.
Cc1oc(-c2ccc(Cl)cc2)nc1CN1CCCC(C(=O)N2CCN(C(=O)c3ccco3)CC2)C1 (stereo not drawn)	64.0*	2.3	-4.7	-6.0
N#C/C(=C\c1ccc(N2CCCC2)c([N+](=O)[O-])c1)c1nc2ccccc2[nH]1	3.2	12.7	112.6*	.
CCOC(=O)N1CCC2(CC1)C(C#N)=C(N)Oc1c2c(C)nn1-c1cccc(Cl)c1	87.9*	-4.3	-9.7	4.7
CC(C)c1ccc(OCC(O)CN2CCN(c3ccccc3)CC2)cc1 (stereo not drawn)	-1.7	1.8	1.7	1.3
Cc1cc(C)nc(N2CCC(CNC(=O)CCc3ccccc3)CC2)n1	1.5	-1.9	5.6	3.1
c1ccc(-c2nnc(-c3ccccc3)c(-c3c[nH]c4ccccc34)n2)cc1	-0.1	-6.8	-0.5	.
O=C(NCc1ccco1)c1ccccc1NS(=O)(=O)c1ccc(Cl)s1	97.6*	-0.5	-7.5	.
O=C(OCc1ccccc1Cl)c1ccc(-n2cnnc2)cc1	25.1	-1.4	-6.0	5.2
O=C(Nc1cc(C(F)(F)F)ccc1Cl)C(Sc1nnc(-c2cccs2)o1)c1ccccc1 (stereo not drawn)	100.2*	.	-8.1	.
COc1ccc(N2Cc3cccc(C(=O)N4CCOCC4)c3C2=O)cc1	-3.1	0.1	-1.7	-3.7
COc1ccc(NC(=S)N2CCNC(=O)C2CC(=O)Nc2ccc(C)cc2)cc1 (stereo not drawn)	-3.7	.	-4.0	.
Cc1cccc(NC(=O)c2ccccc2O)c1C	47.2	-2.5	-6.2	.
CCCCc1nc(N2CCOCC2)c(C#N)c2c1COC(C)(C)C2	-16.0	3.1	0.4	-42.6
Cc1cccc(OCc2nnc(SCc3cc(=O)n4cc(Br)ccc4n3)o2)c1	-12.1	.	-5.9	-4.1
SMILES	Mac1 fbg inh	FAK blocker	Mac1 fbg enh	MMP-13 inhibitor
CCCc1cc(C(=O)Cc2ccc(F)cc2)c(O)cc1O	94.8*	0.5	-5.2	-2.4
CCCOc1ccc(Cn2cnc3ccccc32)cc1	89.4*	2.9	-8.2	3.2
COc1cccc(C(=O)NC2CC3CCCC(C2)N3CC(=O)Nc2ccc(N(C)C)cc2)c1 (stereo not drawn)	.	-2.8	.	0.1
Nc1c(N2CCOCC2)cc(Cl)c2nonc12	-5.5	1.1	-6.6	4.1
CC(=O)Nc1ccc(S(=O)(=O)NCCSCc2ccc(Cl)cc2Cl)cc1	.	4.6	.	.
COC(=O)c1c(NC(=S)Nc2ccc(F)cc2[N+](=O)[O-])sc2c1CCCCC2	85.9*	.	-5.0	.
O=C(Cc1ccc(F)cc1)c1ccc(O)cc1O	7.7	1.1	-2.0	.
Cn1nc(C(C)(C)C)cc1C(=O)NCc1ccc(N2CCCC2=O)cc1	84.1*	.	-6.4	-3.8
Clc1ccc(OCCSCc2nc3ccccc3[nH]2)cc1	76.1*	3.2	-11.9	.
CCN1C(=O)/C(=C2/C=CC=CN2C)SC1=S	-0.9	2.0	-1.3	20.5*
N#CC(c1ccc(Cl)cc1)c1ccc2c(C(F)(F)F)cc(C(F)(F)F)nc2n1 (stereo not drawn)	88.2*	0.9	-8.4	.
CCOC(=O)C(C(=O)OCC)C(C(=O)OCC)N1CCOCC1 (stereo not drawn)	25.7	0.8	-2.5	.
CC1CCN(c2nc3ccccc3nc2C(C#N)S(=O)(=O)c2ccccc2)CC1 (stereo not drawn)	.	.	.	1.4
Cc1ccccc1OCCCCn1cnc2ccccc21	95.2*	1.5	-6.8	.
Nc1cccc(-n2nncc2-c2ccccc2)c1	.	4.2	.	-1.5
CC1CCN(CC(O)COc2cccc(F)c2)CC1 (stereo not drawn)	87.4*	2.5	-4.0	0.1
COC(=O)c1ccc(CSc2nc(C)nc3sc(C)c(C)c23)o1	-5.3	-0.3	3.6	-1.4
CCc1cc(C(=O)COc2ccccc2F)c(O)cc1O	84.0*	2.0	-8.2	0.7
N#CC1=C(N)NC(SCc2ccc(F)cc2)=C(C#N)C12CCCCC2	77.3*	-2.3	-5.7	3.7
CCc1cc(C(=O)Cc2ccc(F)cc2)c(O)cc1O	102.8*	.	-6.4	0.7
COC(=O)C1=C(C)N(c2cc(Cl)cc(Cl)c2)C(=O)C1	6.9	-0.1	0.0	1.0
COc1cc(/C=C(/C#N)c2nc3ccccc3[nH]2)ccc1Oc1ncccc1[N+](=O)[O-]	.	16.2	.	.
Cc1cccc(S(=O)(=O)C(C#N)c2nc3ccccc3nc2N2CC(C)OC(C)C2)c1 (stereo not drawn)	94.6*	-6.9	-9.3	-16.3
CCCCc1ccc(C2C(C#N)=C(N)SC(N)=C2C#N)s1	100.2*	0.3	-10.8	-9.3
O=C1c2cccnc2C(=O)N1Cc1ccccc1	.	.	.	3.0
SMILES	Mac1 fbg inh	FAK blocker	Mac1 fbg enh	MMP-13 inhibitor
O=S(=O)(Nc1nc2ccccc2nc1Nc1ccc2c(c1)OCCO2)c1cccs1	90.3*	.	-2.7	1.3
CCOc1ccc(C(=O)Nc2ccc(NC(=O)c3cccs3)cc2)cc1[N+](=O)[O-]	-11.0	.	31.5	.
CCCc1cc(C(=O)Cc2nc3ccccc3s2)c(O)cc1O	.	6.7	.	.
CCOC(=O)c1c2c(n(C)c1COC)C(=O)C(=O)c1ccc(Br)cc1-2	.	52.2*	.	.
O=C(Nc1ccccc1N1CCCC1)c1ccco1	0.6	2.0	4.1	-3.4
CCCC(=O)Nc1nc2nc(-c3ccccc3)cc(-c3ccccc3)n2n1	.	1.7	.	.
O=C(Nc1ccccc1O)c1ccccc1O	69.2*	3.1	-3.8	-13.8
Cc1ccc(S(=O)(=O)C(C#N)c2nc3ccccc3nc2N2CC(C)OC(C)C2)cc1C (stereo not drawn)	89.6*	-5.2	-8.7	-21.0
CC(C)C(=O)Nc1ccc(N2CCCC2)cc1	3.9	5.5	-2.9	.
CC(C)N1C(=S)SC2CS(=O)(=O)C=C21 (stereo not drawn)	-3.2	-0.4	2.5	3.3
O=C(Nc1cccc(-c2cc3ccccc3oc2=O)c1)c1ccc(Br)o1	.	2.8	.	.
Cc1ccc(-c2nc(N/N=C/c3ccncc3)c3ccccc3n2)cc1	103.4*	6.6	-8.9	.
CCOc1ccc(C2C(C#N)=C(N)SC(N)=C2C#N)c(OCC)c1	-1.9	-4.3	-1.5	2.2
